Rows were chosen to be rich in hits. Some 0.87% of all compounds tested hit in one or more screens of this group.
APEX1 inh: qHTS Assay for Inhibitors of the Human Apurinic/apyrimidinic Endonuclease 1 (APE1) | DNA repair nuclease/redox regulator APEX1 (Homo sapiens), P27695 | recombinant APE1, TAMRA/BHQ-2 abasic DNA cleavage fluorescence | Potency, µM (titrated, usually from 65.8 µM), most hits filed as inhibitors | actives 0.35% (n = 350,000); also: nearly all actives have a fitted effect of over 55% in size
Target sequence (P27695 whole entry, looked up): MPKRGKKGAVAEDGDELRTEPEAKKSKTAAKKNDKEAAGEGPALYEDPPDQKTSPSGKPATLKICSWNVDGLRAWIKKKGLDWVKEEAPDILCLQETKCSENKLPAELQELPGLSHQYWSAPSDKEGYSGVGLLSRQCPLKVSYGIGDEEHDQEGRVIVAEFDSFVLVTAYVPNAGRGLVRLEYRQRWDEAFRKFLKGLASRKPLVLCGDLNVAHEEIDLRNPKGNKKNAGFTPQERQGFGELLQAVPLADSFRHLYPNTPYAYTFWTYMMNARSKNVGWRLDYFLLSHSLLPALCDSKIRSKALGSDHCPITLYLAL
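APE1 at 0.75 nM final was preincubated with compound 15 min at room temperature, then 50 nM double-stranded THF abasic-site substrate (5'-TAMRA/3'-BHQ-2) was added. Fluorescence (ex 525/em 598 nm) was read kinetically; third-minus-first read gave activity.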
BLM helicase inh: qHTS Assay for Inhibitors of Bloom's syndrome helicase (BLM) | actives 0.2% (n = 350,000) | Potency, µM (highest dose often 56.1 µM), usual class: inhibitors | AID 2528, 2010 | recombinant BLM DNA unwinding, fluorescence dequenching; also: nearly all actives have a fitted effect of over 35% in size
RECQ1 helicase: qHTS Assay for Inhibitors of RecQ-Like Dna Helicase 1 (RECQ1); ATP-dependent DNA helicase Q1 (Homo sapiens), P46063; RECQ1 DNA unwinding, red fluorescence kinetic read; Potency, µM (highest dose often 57.3 µM), most hits filed as inhibitors; actives 0.54% (n = 240,000); AID 2549, 2010; also: nearly all actives have a fitted effect of over 30% in size
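50 nM RECQ1T1 preincubated 15 min with compound in Tris pH 8.0 buffer with MgCl2, DTT, Tween-20 and 2.5 ug/ml poly(dI-dC); started with 200 nM TAMRA/BHQ-2 forked duplex and 2 mM ATP. Unwinding read as fluorescence (525/598 nm), two reads 2 h apart.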
GCN5L2 inh: qHTS Assay for Inhibitors of GCN5L2. Histone acetyltransferase KAT2A (Homo sapiens), Q92830. GCN5L2 HAT assay, ThioGlo1 CoA-SH fluorescence. Potency, µM (highest dose often 58.9 µM), hits mostly inhibitors. actives 0.21% (n = 390,000). AID 504327, 2011
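Fluorescence readout, Ex340nm/Em540nm: ThioGlo1 (50uM final) reacts with free CoA thiol released as 20nM GCN5L2 acetylates H3(1-25) peptide (75uM) using acetyl-CoA (70uM). Compound and enzyme sat 15 min beforehand; 20 min room-temperature reaction.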
TDP1 block: qHTS Assay for Inhibitors of Tyrosyl-DNA Phosphodiesterase (TDP1); Tyrosyl-DNA phosphodiesterase 1 (Homo sapiens), Q9NUW8; recombinant TDP1, AlphaScreen DNA substrate cleavage; Potency, µM (highest dose often 130 µM), hits mostly inhibitors; actives 0.28% (n = 350,000); AID 485290, 2010; also: nearly all actives have a fitted effect of over 40% in size
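Recombinant E. coli-expressed Tdp1 (1 nM) preincubated with compound 15 min at RT, then 5'-biotin/3'-phosphotyrosine-FITC DNA substrate (15 nM) added for 5 min. AlphaScreen beads (10 ug/ml) added, 10 min RT; tyrosine-FITC cleavage read as signal loss.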
Each line names hits and unclear results; the compound was inactive in the other large screens. Calls follow the shape of the dose curve; as a rule, active = well fitted curve in the direction sought with a large enough effect; inconclusive = small, poorly fitted or top-dose-only effect, or another doubt; inactive = no such curve, though single readings can be large; an effect the other way counts as inactive or inconclusive.

O=C1NC(=Nc2ccc(Cl)cc2)/C(=C/c2ccco2)S1	APEX1 inh inconclusive, BLM helicase inh 11µM (no result: TDP1 block)
CC(C)(C)n1ncc2c(=O)n(Cc3ccc(SC(F)(F)F)cc3)cnc21	none (no result: BLM helicase inh, RECQ1 helicase, GCN5L2 inh, TDP1 block)
CC(=O)OC[C@]12CC[C@H]3[C@@](C)(CC[C@H]4C(C)(C)CCC[C@]34C)[C@@H]1C[C@H](C1=CC(=O)O[C@H]1OC(C)=O)O2	APEX1 inh 9.5µM (no result: BLM helicase inh, RECQ1 helicase)
C=C(C(C)=O)C(O)/C=C/c1ccco1 (configuration not stated)	APEX1 inh inconclusive, RECQ1 helicase inconclusive, TDP1 block 11µM (no result: GCN5L2 inh)
CCN(CC)C(=S)SCC(=O)Nc1ccc(F)cc1	GCN5L2 inh 3.5µM
O=C1CCCC(O)=C1N=Nc1c(Cl)cc(Cl)cc1Cl	APEX1 inh inconclusive, RECQ1 helicase 25µM
COC(=O)c1ccc(C(NC(=O)OCc2ccccc2)/C(C)=C/[C@@H](C)C(=O)NCc2nn(-c3ccccc3)nc2C)cc1 (some centres not stated)	APEX1 inh inconclusive (no result: GCN5L2 inh)
Cn1c(SCC(=O)O)nc2sc3c(c2c1=O)CCC3	none (no result: RECQ1 helicase, TDP1 block)
CCc1c(C)c2cc(Cl)c(O)c(CN(CC)CC)c2oc1=O	none
OCCN(CCO)c1nc(N2CCCCC2)c2nc(N(CCO)CCO)nc(N3CCCCC3)c2n1	APEX1 inh inconclusive, GCN5L2 inh 25µM
CCc1c(C)c2cc(Cl)c(O)c(CN(C)C)c2oc1=O	GCN5L2 inh 28µM
O=C(O)Cc1ccc(C(=O)c2ccc(Cl)cc2)s1	none
CN(C)Cc1c(O)c(Cl)cc2c3c(c(=O)oc12)CCCC3	GCN5L2 inh inconclusive
Cn1c2cc(C=O)sc2c2cnn(Cc3ccccc3F)c(=O)c21	none (no result: APEX1 inh, BLM helicase inh, RECQ1 helicase, GCN5L2 inh)
CCOC(=O)c1sc(NC(C)=O)nc1C	none
Cc1cc(C(C)(C)C)c(O)c(C(C)(C)C)c1	none
COc1ccc(Sc2ccccc2CN(C)C)cc1OC	none
O=C(CSc1nc2sc3c(c2c(=O)n1-c1ccccc1)CCCC3)N/N=C/c1ccccc1C(=O)O	APEX1 inh 11µM, BLM helicase inh inconclusive, TDP1 block 22µM (no result: RECQ1 helicase)
CCc1nnc(NC(=O)C(=O)NCCOC(=O)c2ccccc2Cl)s1	GCN5L2 inh 3.2µM
O=C(CSc1cn(CCNC(=O)c2c(F)cccc2F)c2ccccc12)Nc1ccccc1F	none (no result: APEX1 inh, RECQ1 helicase)
C=CCNC(=O)c1cc([N+](=O)[O-])cc2c(=O)[nH]c(Nc3ccc(Cl)c(Cl)c3)nc12	APEX1 inh 7.9µM, RECQ1 helicase 7.1µM (no result: GCN5L2 inh)
COc1c(Cl)cc(C(=O)NN)cc1Cl	none
COc1cc(SSc2cc(OC)cc([N+](=O)[O-])c2N)c(N)c([N+](=O)[O-])c1	GCN5L2 inh 16µM (no result: TDP1 block)
CNCc1ccccc1Sc1ccc(O)c(O)c1	APEX1 inh 32µM, RECQ1 helicase inconclusive (no result: TDP1 block)
O=S1(=O)N=C(Oc2ccccc2C(F)(F)F)c2ccccc21	none (no result: APEX1 inh, BLM helicase inh, RECQ1 helicase, GCN5L2 inh)
Cc1c(C)c2cc(Cl)c(O)c(CN(C)C)c2oc1=O	GCN5L2 inh 22µM
COc1cc2oc(=O)ccc2cc1O	none
COc1ccc(-c2cnnn2-c2ccc(NC(=O)c3c(F)cccc3F)cc2)cc1	none (no result: APEX1 inh, RECQ1 helicase)
OCCN1CCN(C(c2cccs2)c2ccc3cccnc3c2O)CC1 (configuration not stated)	TDP1 block 7.1µM
CCOC(=O)c1sc(NC(=O)C2CC=CCC2C(=O)O)nc1C (configuration not stated)	APEX1 inh inconclusive, TDP1 block 22µM
CCSc1nnc(NC(=O)C2CC=CCC2C(=O)O)s1 (configuration not stated)	APEX1 inh inconclusive, TDP1 block 56µM
COc1ccc(/C=N/Nc2cc(C)nc3ccc(OC)cc23)c(OC)c1	APEX1 inh 27µM, BLM helicase inh 25µM (no result: RECQ1 helicase)
CCN(CC)S(=O)(=O)c1cccc(N=NC2=C(O)CCCC2=O)c1	RECQ1 helicase inconclusive
Cc1ccc(Nc2nc(N)nc(CSc3nnnn3-c3ccccc3)n2)cc1	TDP1 block 79µM

Screening results (PubChem)
